Calls of active or inactive are those of the source. How the source made its calls: active means hit-call score of the fitted dose curve at least 0.9, where 1 is the maximum; inactive means score below 0.9.

Chain of Estrogen receptor (Homo sapiens) (P03372 whole entry, looked up): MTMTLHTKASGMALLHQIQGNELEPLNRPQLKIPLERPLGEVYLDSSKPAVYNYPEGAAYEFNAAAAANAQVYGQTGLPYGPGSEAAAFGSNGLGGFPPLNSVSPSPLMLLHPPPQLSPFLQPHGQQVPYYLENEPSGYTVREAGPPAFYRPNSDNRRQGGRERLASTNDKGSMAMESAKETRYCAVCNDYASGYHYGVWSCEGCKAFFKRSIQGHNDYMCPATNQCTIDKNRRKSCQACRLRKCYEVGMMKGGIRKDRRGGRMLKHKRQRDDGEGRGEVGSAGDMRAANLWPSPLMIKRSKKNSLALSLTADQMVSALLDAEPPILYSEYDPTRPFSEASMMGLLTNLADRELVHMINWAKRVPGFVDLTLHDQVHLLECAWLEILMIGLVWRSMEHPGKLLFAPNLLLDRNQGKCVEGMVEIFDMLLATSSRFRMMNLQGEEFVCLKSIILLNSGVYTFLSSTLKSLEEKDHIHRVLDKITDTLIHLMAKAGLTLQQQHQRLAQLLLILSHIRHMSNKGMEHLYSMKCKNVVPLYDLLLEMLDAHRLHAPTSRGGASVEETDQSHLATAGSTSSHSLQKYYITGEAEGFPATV

In the assay the target is Estrogen receptor (Homo sapiens) (UniProt P03372). Put plainly: OT_ERa_GFPERaERE_0480: Odyssey Thera (OT) 8-hour HeLa Transcription Induction Assay for Estrogen Receptor (AID 2283381). The procedure, abridged:
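HeLa cells expressing GFP reporter under estrogen response element, imaged 8 h after dosing. GFP induction quantified by high-content fluorescence microscopy image analysis; gain of signal fitted versus DMSO.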
As to `N#Cc1c(Cl)cccc1Cl`, the molecule was classed as inactive.

For `Cn1c(-c2ccccc2)cc(-c2ccccc2)[n+]1C`, the molecule was classed as inactive.

As for `CC(C)NC(=O)N1CC(=O)N(c2cc(Cl)cc(Cl)c2)C1=O`, the molecule was called inactive.

In the case of `CCSC(=O)N1CCCCCC1`, the outcome was inactive.

In the case of `C=CCOC(=O)C(C)(C)OC(=O)c1cc(-n2c(=O)cc(C(F)(F)F)n(C)c2=O)ccc1Cl`, the molecule was classed as inactive.

On to `Nc1cnn(-c2ccccc2)c(=O)c1Cl`, for which the outcome was inactive.

In the case of `CC(C)Nc1nc(Cl)nc(NC(C)C)n1`, the molecule was classed as inactive.

In the case of `CC(C)=CC1C(C(=O)OCc2coc(Cc3ccccc3)c2)C1(C)C` (stereo not given), the result was inactive.

Turning to `CCN(CC)c1nc(C)cc(OP(=S)(OC)OC)n1`, the result was inactive.

`CCNC(=O)NC(=O)C(C#N)=NOC`: the call was inactive.

With `CCOc1nc(C(Cl)(Cl)Cl)ns1`, the molecule was called inactive.

Consider `CO/N=C(/C1=NOCCO1)c1ccccc1Oc1ncnc(Oc2ccccc2Cl)c1F`, for which the call was inactive.

In the case of `CC(C)N1C(=O)c2ccccc2NS1(=O)=O`, the outcome was inactive.

Regarding `CCNP(=S)(OC)O/C(C)=C/C(=O)OC(C)C` (stereo not given), the outcome was inactive.

With `Cc1cc(C)nc(Nc2ccccc2)n1`, the molecule was called inactive.

In the case of `Cc1ccc(N=CN(C)C=Nc2ccc(C)cc2C)c(C)c1`, the result was inactive.

Consider `CC1(C)CON(Cc2ccccc2Cl)C1=O`, for which the molecule was classed as inactive.

Consider `CCOP(=S)(OCC)Oc1nc(Cl)n(C(C)C)n1`, for which the molecule was called inactive.

In the case of `CC(C)Oc1cccc(NC(=O)c2ccccc2C(F)(F)F)c1`, the molecule was classed as inactive.

As for `O=C(Nc1ccccc1-c1ccc(Cl)cc1)c1cccnc1Cl`, the call was inactive.

For the molecule `C=C(C)CN(CC)c1c([N+](=O)[O-])cc(C(F)(F)F)cc1[N+](=O)[O-]`, the molecule was called inactive.

On to `O=P(O)(O)CCCl`, for which the molecule was called inactive.

For the molecule `CC1(C)C(C=C(Cl)Cl)C1C(=O)OC(C#N)c1cccc(Oc2ccccc2)c1` (stereo not given), the molecule was classed as inactive.

With `CCCCC(C#N)(Cn1cncn1)c1ccc(Cl)cc1` (stereo not given), the result was inactive.

In the case of `COC(=O)NS(=O)(=O)c1ccc(N)cc1`, the result was inactive.

Consider `N#Cc1c[nH]cc1-c1cccc2c1OC(F)(F)O2`, for which the result was inactive.

Turning to `CNC(=O)N(C)c1nnc(C(C)(C)C)s1`, the call was inactive.

As for `COCC(C)N(C(=O)CCl)c1c(C)csc1C` (stereo not given), the result was inactive.

In the case of `O=C1C2CC=CCC2C(=O)N1SC(Cl)(Cl)Cl` (stereo not given), the molecule was called inactive.

Turning to `CC(C)C1(C)N=C(c2ncccc2C(=O)O)NC1=O` (stereo not given), the molecule was called inactive.

`CC(C)(C)C(=O)C(Oc1ccc(Cl)cc1)n1cncn1` (stereo not given): the molecule was called inactive.

`COP(=O)(OC)O/C(C)=C/C(=O)N(C)C`: the molecule was called inactive.

With `N#CN=C1SCCN1Cc1ccc(Cl)nc1`, the result was inactive.

On to `CN/C(=N\[N+](=O)[O-])NCc1cnc(Cl)s1`, for which the molecule was classed as inactive.

Consider `Clc1nc(Cl)nc(Nc2ccccc2Cl)n1`, for which the molecule was classed as inactive.

Source of the values: PubChem BioAssay (EPA / NIEHS).
